CDK5 inh: CDK5/p35 (human) kinase inhibition; 330,000 tested, 0.01% active; inhibition, % at 10 µM; Recombinant CDK5/p35, ADP-Glo luminescence, 60 min;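 active = highest replicate inhibition of at least 50% and at least 75% of replicates reaching 50%; inconclusive = only one of the two criteria met; inactive = both criteria failed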;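 note: plate controls were DMSO neutral control for no effect and GW8510 at 10 µM for full effect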
Target sequence (Q00535 whole entry, looked up): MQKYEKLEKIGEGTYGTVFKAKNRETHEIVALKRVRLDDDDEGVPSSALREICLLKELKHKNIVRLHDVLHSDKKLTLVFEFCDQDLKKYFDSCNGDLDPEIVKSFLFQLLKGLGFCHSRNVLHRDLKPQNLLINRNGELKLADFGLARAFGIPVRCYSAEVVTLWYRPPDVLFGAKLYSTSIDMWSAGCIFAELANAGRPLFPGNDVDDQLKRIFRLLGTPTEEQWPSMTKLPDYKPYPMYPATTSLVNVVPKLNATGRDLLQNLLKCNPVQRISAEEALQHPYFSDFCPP
Target sequence (Q15078 whole entry, looked up): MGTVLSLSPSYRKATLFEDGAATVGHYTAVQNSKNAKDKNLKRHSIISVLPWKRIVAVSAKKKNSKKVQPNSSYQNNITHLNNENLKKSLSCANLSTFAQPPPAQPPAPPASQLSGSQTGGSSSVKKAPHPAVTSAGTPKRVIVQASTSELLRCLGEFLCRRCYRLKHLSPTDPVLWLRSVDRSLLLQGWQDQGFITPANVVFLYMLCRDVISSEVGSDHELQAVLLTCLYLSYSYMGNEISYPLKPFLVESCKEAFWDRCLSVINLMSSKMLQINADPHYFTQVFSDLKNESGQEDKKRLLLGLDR
DYRK1A inh: inhibitors of rat Dyrk1A kinase; Q63470; ADP-Glo luminescence, NFATc1 peptide; inhibition, % at 12.5 µM; 310,000 tested, 0.43% active; in the data active = inhibition above about 50%;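 note: plate controls were vehicle with enzyme for no effect and no enzyme for full effect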
dFosB activator: activators of mouse delta FosB homodimer | P13346 | purified delta FosB, TAMRA-CDK5 oligo fluorescence polarization; percent of positive-control signal above neutral wells | activation, % at 25 µM | 340,000 tested, 0.99% active | AID 493131;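 active = mean activation above about 17%, with every replicate also reaching it, limit read from the data, passing the limit was not always enough; inconclusive = only one of the two conditions met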
SMARCA2 act: SMARCA2 function activation, primary screen; MG213 cells, MMTV-luciferase reporter, dexamethasone, overnight; activation, % at 9.1 µM; 370,000 tested, 1% active; in the data active = activation above about 7.8%;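 note: 0% = vehicle wells and 100% = reference activator wells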
esBAF inh: SWI/SNF esBAF complex inhibition; mouse ES cells, Bmi1-luciferase knock-in reporter, 24 h; 100% = twice the neutral-well signal; reporter increase, % at 12.5 µM; 350,000 tested, 2% active; AID 602393; in the data active = activation above about 40%; inconclusive = no clear call, values can overlap the other calls;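 note: 0% = median of the plate's neutral control wells and 100% = double that signal; a rise in the Bmi1 reporter signal indicates esBAF inhibition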
Rtt109 Vps75: inhibitors of Candida albicans Rtt109/Vps75 histone acetyltransferase. Q5AAJ8. 330,000 tested, 0.16% active. inhibition, % at 34.9 µM. purified Rtt109/Vps75, ThioGlo CoA-SH fluorescence, 4 h;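 active = inhibition of at least 50% in every replicate; inconclusive = best replicate reaches 50% inhibition but some replicates fall short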
* marks the source's active call; other numbers are inactive results; ? = inconclusive; · = not tested or not shown. A selection: hits, their analogues and other compounds. The true share with any hit is near 3.2%.

SMILES	CDK5 inh	DYRK1A inh	dFosB activator	SMARCA2 act	esBAF inh	Rtt109 Vps75
c1ccc(CSCc2cn3ccsc3n2)cc1	1.9	-7.2	5.6	3.9	59.4*	-2.4
CCCNC(=O)Nc1ccc2c(c1)C(=O)N(C)C[C@H](OC)[C@@H](C)CN(Cc1ccc(-c3ccccn3)cc1)[C@@H](C)CO2	·	·	·	·	96.7*	·
O=C1CC(c2ccc(O)cc2)Oc2cc(O)cc(O)c21 (stereo unspecified)	1.9	20.8	-8.6	-1.4	19.0	-8.4
COc1cc(C(F)(F)F)ccc1C(=O)NCCc1ccco1	-2.3	-1.5	-4.7	-3.6	60.0*	-4.6
O=C(O)c1ccc(-c2nnc(-c3cccc(Br)c3)o2)cc1	-0.5	26.8	-2.1	1.1	71.3*	-4.2
Cc1ccc2sc(N(CCCN(C)C)C(=O)c3ccc(S(=O)(=O)N4CCc5ccccc5C4)cc3)nc2c1C	0.7	-4.8	38.1*	-0.3	·	6.2
O=C(NCc1ccco1)c1ccc2c(=O)n(Cc3ccco3)c(SCC(=O)N3CCCC3)nc2c1	-0.6	1.8	-10.0	7.3	10.1	-3.8
CN(C)c1ccc(C(=O)Nc2cccc(S(=O)(=O)NC3=NCCCCC3)c2)cc1	0.7	·	-2.0	2.5	61.8*	5.7
Cc1cc2oc(=O)cc(CN3CCN(C/C=C/c4ccccc4)CC3)c2cc1O	-1.4	9.4	24.6*	-5.1	-7.1	-6.2
Cc1cccc(S(=O)(=O)N2CCCCN3[C@H](CO)[C@H](c4ccc(C#C[C@H](C)O)cc4)[C@H]3C2)c1	·	·	·	·	22.7	·
CCOC(=O)c1cc(C#N)c(SC)nc1C	0.6	·	-1.1	0.5	·	-2.3
O=C(COc1ccc(NC(=O)c2ccccc2)cc1)c1ccccc1	1.1	-5.9	-5.9	2.8	7.0	21.6
Nc1[nH]ncc1N=Nc1ccc(Cl)cc1	0.8	6.8	-0.2	4.9	47.3*	3.1
CO/N=C/C(C#N)=C/c1ccc(OC)cc1	1.7	-0.3	-3.6	-1.1	87.7*	-0.5
CC1CCc2c(sc(NC(=O)c3ccc(Cn4cc([N+](=O)[O-])cn4)o3)c2C#N)C1 (stereo unspecified)	-2.8	-0.7	-6.8	-4.3	22.5	-5.0
O=c1cc(-c2ccc(O)cc2)oc2cc(O)cc(O)c12	2.2	31.7	-27.3	0.0	?	-7.6
O=C(CSc1nnc(-c2cccc(Br)c2)o1)N1CCNC1=O	0.3	2.3	-11.3	4.9	61.6*	-8.9
CCOc1ccc(-c2csc(NC(=O)c3ccco3)n2)cc1	2.0	·	-1.1	0.2	57.9*	1.5
COc1ccc(C#Cc2ccc3c(c2)O[C@H](CN(C)C(=O)CN2CCOCC2)[C@@H](C)CN([C@H](C)CO)S3(=O)=O)cc1	·	·	·	·	1.7	·
Cc1cc(C)c2c(N)c(C(=O)N/N=C/c3ccccc3)sc2n1	-0.1	·	-12.9	3.4	45.8*	-13.7
CCCCc1nc2cc(C(=O)N3CCCC(COC)C3)ccc2o1 (stereo unspecified)	-4.2	5.5	-4.1	2.7	62.9*	-1.4
Cc1c(C(=O)Nc2ccncc2)oc2ccccc12	4.2	-3.8	-18.3	0.4	37.5	2.9
Cc1ccc(C(=O)NCC(=O)NC2CCCCCC2)cc1	0.3	9.5	-1.8	-2.8	-7.1	61.5*
CSc1nc2sc3c(c2c(=O)[nH]1)CCC(C)C3 (stereo unspecified)	0.1	-8.0	-1.0	0.6	62.1*	1.6
CC(C)NC(=O)Nc1ccc2c(c1)CC(=O)N([C@H](C)CO)C[C@H](C)[C@@H](CN(C)C(=O)Nc1ccc3c(c1)OCO3)O2	·	·	·	·	0.1	·
SMILES	CDK5 inh	DYRK1A inh	dFosB activator	SMARCA2 act	esBAF inh	Rtt109 Vps75
C=CCSc1nnc(NC(=O)c2ccc3c(c2)OCCO3)s1	·	·	·	-1.0	-25.5	·
N#C/C(=C/c1ccc(N2CCOCC2)o1)c1ccc(Br)cc1	1.1	-1.8	-17.1	3.0	·	25.7
COc1nc(-c2ccccc2)ccc1-c1noc(-c2cccs2)n1	-1.0	0.9	12.3	2.2	45.8*	-7.2
CC(Sc1nnc(-c2cccnc2)n1-c1ccccc1F)C(=O)N1CCCc2ccccc21 (stereo unspecified)	·	·	·	7.9*	·	·
CC(NC(=O)Cn1cc2c(n1)CCCCC2)c1ccccc1 (stereo unspecified)	-0.3	-9.5	2.0	-0.7	-9.7	-4.9
Cc1ccc(NC(=O)C2CCCN(S(=O)(=O)c3ccc4[nH]c(=O)ccc4c3)C2)cc1C (stereo unspecified)	1.2	7.5	2.4	-1.7	13.6	-0.6
CCOc1ccc2c(c1)sc(=NC(=O)C1CC1)n2C	1.1	2.3	4.9	5.7	59.9*	-8.1
CCN1CCc2c(sc(NC(=O)c3ccc(S(=O)(=O)N(CC)c4ccccc4)cc3)c2C(N)=O)C1	1.8	7.2	40.8*	-0.6	0.8	-9.0
COc1ccc(CN(C)C[C@@H]2Oc3ccc(NC(=O)c4ccncc4)cc3C(=O)N([C@@H](C)CO)C[C@H]2C)cc1	·	·	·	·	1.8	·
Cn1ncc(Br)c1C(=O)N/N=C/c1cccc(OC2CSC2)c1	-0.6	-3.4	-6.7	-0.8	-29.5	0.2
O=C(Nc1ccccc1C(F)(F)F)Nc1cccc2ccccc12	-1.0	-2.0	6.4	1.4	-0.9	1.8
CCC(=O)N[C@H]1CC[C@@H](CCNS(=O)(=O)c2ccc(Cl)cc2)O[C@H]1CO	·	·	·	·	-0.6	·
Cc1cc(C(=O)COC(=O)c2ccc(NC(=O)CC#N)cc2)c(C)n1C1CC1	2.5	-8.8	-6.3	4.3	68.1*	1.7
CN(C)c1ccc2c(c1)[C@@H]1C[C@@H](CC(=O)NCc3cccc(F)c3)O[C@@H](CO)[C@@H]1O2	·	·	·	·	6.7	·
COCCN(C(=O)c1ccco1)c1nc(-c2ccccc2)cs1	-0.1	16.6	-6.6	4.1	34.6	-4.1
COc1ccc2[nH]c3c(=O)n(CCCC(=O)NC4CCCCC4C)c(=S)[nH]c3c2c1 (stereo unspecified)	0.0	-1.2	51.8*	-0.1	1.4	-3.9
Clc1ccc(/C=N\Nc2ccccc2)cc1	-0.4	-3.8	-6.8	-0.8	41.8*	9.5
Clc1ccc(NNc2ccnc3cc(Cl)ccc23)cc1	0.1	1.6	1.0	0.9	11.2	-10.9
O=C(CCn1c(=S)[nH]c2cc3c(cc2c1=O)OCO3)NCc1ccccc1Cl	-3.9	-6.9	34.6*	4.4	-0.4	0.2
CC(C)(C)c1ccc(C(=O)c2c[nH]c(C(=O)NCc3cccnc3)c2)cc1	-6.5	0.9	-18.4	0.0	55.0*	-7.2
CCOC(=O)CNc1ncnc2nc[nH]c12	-1.6	2.6	-5.3	-4.2	-2.1	-3.2
Cc1ccc2nc(C(F)(F)F)c(C#N)c(N)c2c1	95.4*	35.7	-5.0	0.2	-14.4	-3.1

From PubChem BioAssay
